Growth data for 40 compounds are collected here from PubChem BioAssay (NCI).

This is part of a sample that, as a whole, favours compounds with a hit. Of some 83,000 tested, about 20% had one in any assay.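 Step 1: grow cells in 96-well plates. Step 2: add test compound at a single concentration. Step 3: incubate 48 h. Step 4: record percent growth.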 A number with no mark means an inactive call. Activity calls are given as the source filed them.

The assay relates to IGROV1 ovarian. The assay can be described thus: NCI-60 one-dose screen, 48 h (100 = growth as untreated, 0 = no growth, -100 = all killed). The following applies: 10 µM unless noted. The procedure: Growth inhibition of the IGROV1 human tumor cell line is measured as a screen for anti-cancer activity. Cells are grown in 96 well plates and exposed to the test compound for 48 hours. Compounds are tested at a single concentration, which is 10^-5 M for most compounds. The reported endpoint is percent growth (GI% or GIPRCNT), where numbers from 0 - 100% represent growth inhibition, and numbers from -100% - 0 represent cell death. For example, a value of 40 represents 60% growth inhibition. A value of 0 means no net growth occurred over the course of the experiment. A value of -40 indicates 40% of cells at the beginning of the experiment died by the end of the experiment. A value of -100 means all cells are dead at the end of the experiment.
NCI-60 Human Tumor Cell Lines Screen was performed using the standard one-dose NCI protocol, which is described in more detail at https://dtp.cancer.gov/discovery_development/nci-60/default.htm.
Compounds with GIPRCNT values below 10 were considered active. Activity score was based on GIPRCNT using the following formula: […]
Score is 0 for GIPRCNT values of 100 or above, 50 for GIPRCNT values of 0, and 100 for GIPRCNT values of -100.
Take `Cn1c2ccccc2c2ssc(=S)c21`: the growth is -26.5% (active).

As to `CCC1S/C(=N\N=C(/C)c2ccco2)N(c2ccccc2)C1=O` (stereo not given), the growth was -17.1% (active).

Regarding `COC(=O)c1oc2c(C(C)=O)c(OCCN3CCCCC3)ccc2c1C`, the growth was -8.51% (active).

With `CCOC(=O)NNc1nncc2ccccc12`, the growth was 106%.

As to `COc1ccc(-c2nnc(NC(=O)CN3CCN(c4cc5c(cc4F)c(=O)c(C(=O)O)cn5C4CC4)CC3)s2)cc1OC`, the growth was 104%.

As for `O=C1COc2ccccc2C(=O)N1CCCCNc1ccccc1`, the growth is 99.9%.

On to `c1ccc2nc(Cn3cc[n+](Cc4ccc5ccccc5n4)c3)ccc2c1`, for which the growth is 68.3%.

On to `O=C(CSc1nnc(-c2ccc(Cl)cc2)o1)Nc1ccc(C(=O)/C=C/c2ccccc2)cc1`, for which the growth was 95.7%.

As for `CC(C)(C)OC(=O)NCc1cccc(N=C=S)c1`, the growth is 43.1%.

On to `Nc1n[nH]c2cccc(C#Cc3cccc(NC(=O)c4cccc(C(F)(F)F)c4)c3)c12`, for which the growth is -7.33% (active).

Consider `COc1ccc(/C=C/C(=O)c2ccc(Oc3ncnc4ccccc34)cc2)cc1OC`, for which the growth was 33.5%.

Take `CCOC(=O)c1noc2c1CCc1c-2cn(Cc2ccc(OC)cc2)c1-c1cc(OC)c(OC)c(OC)c1`: the growth was 33.2%.

Take `CCOC(=O)C(C)(CSSCC(C)(NC(=O)c1ccc2ccccc2c1)C(=O)OCC)NC(=O)c1ccc2ccccc2c1` (stereo not given): the growth was 93.3%.

For the compound `O=[N+]([O-])c1cccc(C2c3ccccc3Oc3ccccc32)c1`, the growth was 76.8%.

As to `C[C@]12CC[C@@H]3c4ccc(O)c(N)c4CC[C@H]3[C@@H]1CC[C@@H]2O`, the growth was 136%.

As for `COc1ccc2c(c1)OC(N)=C(C#N)C2c1ccc(F)cc1` (stereo not given), the growth was 53.1%.

As for `COc1cc2c(cc1OCCCCC(=O)Nc1ccc(-c3nc4ccccc4s3)cc1)N=C[C@@H]1CCCN1C2=O`, the growth is -17.1% (active).

In the case of `CC(=O)c1cc2c(c(O)c1C)C(=O)C(=O)c1c(O)cccc1-2`, the growth was -37.3% (active).

For `COc1ccc2c(-c3ccc(F)cc3)c(C#N)c(=NC(C)=O)oc2c1`, the growth was 54%.

For `COc1ccc(-c2nn(-c3ccc(NC(=O)Nc4ccc(Cl)c(Cl)c4)cc3)cc2-c2ccncc2)cc1Cl`, the growth was 36.6%.

`Nc1nccc(=S)[nH]1`: the growth was 107%.

As to `COC(=O)CCCNS(=O)(=O)c1cc(C(=O)Nc2ccc(NC(=O)c3cc(S(=O)(=O)NCCCC(=O)OC)c(O)c(O)c3O)cc2)c(O)c(O)c1O`, the growth is 100%.

Regarding `CC(=O)O[C@@H]1[C@@H](OC(C)=O)[C@H](OC(C)=O)CO[C@H]1Nc1cccc2ccccc12`, the growth is 97.9%.

As for `Cc1ncc(CO)c(C(=O)O)c1O`, the growth was 107%.

As for `NCC(=O)NS(=O)(=O)OC[C@H]1O[C@@H](n2cnc3c(N)ncnc32)[C@H](O)[C@@H]1O`, the growth is 11.7%.

Turning to `CC(NCCC(c1ccccc1)c1ccccc1)c1ccccc1` (stereo not given), the growth is 55.6%.

As for `O=C1/C(=C/c2cccc3cnccc23)Cc2cc(F)ccc21`, the growth is 85.9%.

Take `CN1CCN(CC(O)COc2c(Br)c(Br)c(Br)c3c2OC(C)(C)C3)CC1` (stereo not given): the growth was -66.9% (active).

For `CCN(CC)CCNC(=O)c1c(C)[nH]c(/C=C2\C(=O)Nc3cc(NC(=O)NC(=O)c4ccc(OC)cc4F)ccc32)c1C`, the growth is 98.5%.

In the case of `CNC(=O)NN`, the growth was 108%.

On to `Cc1ccc2c(C3C(C#N)=C(N)Oc4cc5ccccc5cc43)cc(=O)oc2c1` (stereo not given), for which the growth was 39.7%.

In the case of `Cc1cc(Nc2ccc(Cl)c(Cl)c2)nc(N)n1`, the growth is 114%.

As for `c1ccc([Se]CCCN2CCN(CCC[Se]c3ccccc3)CC2)cc1`, the growth was 103%.

For the compound `S=c1[nH]nc(Cn2c3ccccc3c3ccncc32)o1`, the growth was 103%.

For the compound `Cc1ccc(NC(=O)CN2CCOCC2)cc1Cl`, the growth is 107%.

Regarding `O=C(Nc1ccc(-n2ccc3c(NC(=O)c4ccccc4)nccc32)cc1)Nc1ccc(Cl)c(Cl)c1`, the growth was 4.31% (active).

Take `CCC(N)(C(=O)O)c1ccc(F)cc1` (stereo not given): the growth was 109%.

For `O=C(/C=C/c1ccccc1)Oc1ccc(/C=C/c2cc(OC(=O)/C=C/c3ccccc3)cc(OC(=O)/C=C/c3ccccc3)c2)cc1`, the growth is 98.6%.

Take `COc1ccc(C2=NN(C(=O)COc3ccc(Cl)cc3)C(O)(c3cc(F)c(Cl)cc3Cl)C2)cc1OC` (stereo not given): the growth is -50.6% (active).

In the case of `Cc1ccc[n+](CC(=O)c2cccc3ccccc23)c1`, the growth was 96%.
